Reference: PubChem BioAssay (NCATS)
Where “and” joins values, the source holds several entries; their conditions need not be identical. Equal entries are not always repeated. Records with an inconclusive call do not appear. Calls of active or inactive are those of the source. Unless noted, calls follow the shape of the dose curve; as a rule, active = well fitted curve in the direction sought with a large enough effect; inconclusive = small, poorly fitted or top-dose-only effect, or another doubt; inactive = no such curve, though single readings can be large; an effect the other way counts as inactive or inconclusive. Peptide text beside a SMILES is read from it.

Assays:
[1] = qHTS profiling of the MIPE4 collection as inhibitors of Plasmodium falciparum (HB3) proliferation (AID 743347; call rule not given here;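 also: plate controls were DMSO vehicle wells for no effect and artemisinin wells for full effect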); conditions: P. falciparum HB3 in erythrocytes, SYBR Green DNA, 72 h; at 28.5 µM (top of the series) unless noted
Method in brief: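 Erythrocytes infected with P. falciparum (0.3% parasitemia, 2.5% hematocrit) incubated with compounds 72 h at 37 C, 5% CO2. Lysis with saponin/Triton buffer containing SYBR Green I, overnight at room temperature in the dark; DNA fluorescence (485/535 nm) normalised to 0.29 uM artemisinin and DMSO.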

[2] = High-throughput drug toxicity screening in the BPDCN cell line Gen2.2 (AID 1224824; call rule not given here;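 also: cells exposed to compounds for 48 h before reading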); conditions: Gen2.2 BPDCN cells; at 45.8 µM (top of the series) unless noted
Method in brief: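 Gen2.2 cells, 500 per well in phenol red-free RPMI with 10% FBS, exposed to compounds 48 h at 37 C, 5% CO2; viability by CellTiter-Glo luminescence. Percent activity scaled to DMSO (100%) and 9.2 uM bortezomib final (0%).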

[3] = High-throughput drug toxicity screening in the BPDCN cell line Cal-1 (AID 1224825; call rule not given here); conditions: Cal-1 BPDCN cell viability, qHTS; at 45.8 µM (top of the series) unless noted
Method in brief: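 Cal-1 cells, 500 per well in phenol-red-free RPMI with 10% FBS, exposed to compounds for 48 hours at 37C, 5% CO2. Viability read by CellTiter-Glo luminescence; percent activity normalized to DMSO (100%) and 9.2 uM bortezomib final (0%).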

[4] = qHTS assay for measurement of the activity of small molecule inhibitors on Zika virus induced Caspase-3 activity in human iPSC derived neural progenitor cells (hNPCs) (AID 1224857); also: nearly all actives have a fitted effect of over 65% in size; also: potency is read from the fitted curve at half-maximal effect
Method in brief: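 Values are percent inhibition of virus-induced caspase-3/7 signal, scaled between uninfected cells and ZIKV-infected cells. Infection used 2 FFU/cell for 6 h after 1 h compound exposure.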

[5] = qHTS assay for measurement of the activity of small molecule inhibitors on Zika virus induced Caspase-3 activity in human astrocytoma cells (AID 1224859); also: potency is read from the fitted curve at half-maximal effect
Method in brief: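 Compound added 1 h pre-infection; ZIKV 2 FFU/cell on SNB-19 cells, 6 h, 37 C/5% CO2. Caspase-Glo 3/7 luminescence; values as % inhibition of ZIKV-induced caspase activity.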

[6] = qHTS Screen of the MIPE 4.0 Collection Against Ewings Sarcoma (EW8) (AID 1259255); also: nearly all actives have a fitted effect of over 35% in size; also: potency is read from the fitted curve at half-maximal effect;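 as to viability: 100% = DMSO-treated cells and 0% = medium-only wells without cells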
Method in brief: (§1)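 Log-phase cells in RPMI with 5% FBS attached for 4 h, then received compounds as a titration for 48 h at 37C, 5% CO2. Viability was read by CellTiter-Glo luminescence and normalized to DMSO and no-cell wells.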

[7] = qHTS Screen of the MIPE 4.0 Collection Against Ewings Sarcoma (TC32) (AID 1259256); also: nearly all actives have a fitted effect of over 45% in size; also: potency is read from the fitted curve at half-maximal effect
Method in brief: as §1

[8] = qHTS Screen of the MIPE 4.0 Collection Against Ewings Sarcoma (TC71) (AID 1259253); also: potency is read from the fitted curve at half-maximal effect; nearly all actives have a fitted effect of over 40% in size
Method in brief: as §1

[9] = qHTS assay to identify small molecule inhibitors of chordoma cells - UCH-1 (AID 1259355); also: nearly all actives have a fitted effect of over 55% in size; also: potency is read from the fitted curve at half-maximal effect
Method in brief: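 Cells (800/well) were seeded and left overnight at 37 C, 5% CO2, then treated with drugs at 15 concentrations plus a combination mix of auranofin, camptothecin, doxorubicin, rubitecan and topotecan. Viability after 48hr was read by CellTiter-Glo luminescence.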

Row | Structure (SMILES) | growth, % of control [1] | cell viability, % of control (lower = more cytotoxic) [2] | viability (% of control) [3] | Potency [4] | Potency [5] | Potency [6] | Potency [7] | Potency [8] | Potency [9]
1 | CC(C)Oc1ccc2c(=O)c(-c3ccccc3)coc2c1 | 54.5% | 181% | 102% | 10.5 µM (active) | 10 µM (active) and 11.8 µM (active) | inactive | inactive |  | 
2 | CC[C@]1(O)C[C@H]2CN(CCc3c([nH]c4ccccc34)[C@@](C(=O)OC)(c3cc4c(cc3OC)N(C=O)[C@H]3[C@@](O)(C(=O)OC)[C@H](OC(C)=O)[C@]5(CC)C=CCN6CC[C@]43[C@@H]65)C2)C1 | 5.89% | 10.7% | 10.9% | inactive | inactive |  | inactive | 3.3 nM (active) | 224 nM (active)
3 | Clc1ccc(C(Cn2ccnc2)OCc2c(Cl)cccc2Cl)c(Cl)c1 (configuration not stated) | 7.46% | 327% | 63.4% | inactive | inactive |  |  |  | 
4 | Oc1ccc(-c2nc(-c3ccc(F)cc3)c(-c3ccncc3)[nH]2)cc1 | 24.5% | 136% | 54.8% | inactive | inactive |  |  |  | 
5 | Cc1nc(Nc2ncc(C(=O)Nc3c(C)cccc3Cl)s2)cc(N2CCN(CCO)CC2)n1 | 3.03% | 74.9% | 11.7% | inactive | inactive | 20.9 µM (active) |  |  | 
6 | O=C(NCC1CCCCN1)c1cc(OCC(F)(F)F)ccc1OCC(F)(F)F (configuration not stated) |  | 42.6% | 12.9% | inactive | inactive | inactive |  |  | 
7 | COCCCN1CCC(NC(=O)c2cc(Cl)c(N)c3c2OCC3)CC1 | 15.7% | 418% | 76.6% | inactive | inactive |  |  |  | 
8 | CC(C)[C@H](N)C(=O)OCCOCn1cnc2c(=O)[nH]c(N)nc21 |  | 57% | 28.8% | inactive | inactive | inactive | inactive |  | inactive
9 | COC(=O)[C@H](Cc1ccccc1)NC(=O)[C@@H](N)CC(=O)O (H-Asp-Phe-OMe) | 107% | 280% | 114% | inactive | inactive |  |  |  | inactive
10 | Cc1c(OCC(F)(F)F)ccnc1CS(=O)c1nc2ccccc2[nH]1 (configuration not stated) |  | 595% | 100% | inactive | inactive |  | inactive |  | inactive
11 | CCC1=C(C)CN(C(=O)NCCc2ccc(S(=O)(=O)NC(=O)NC3CCC(C)CC3)cc2)C1=O (configuration not stated) | 99.4% | 114% | 118% | inactive | inactive | inactive | inactive |  | 
12 | Oc1ccc2ccccc2c1SSc1c(O)ccc2ccccc12 | 9.78% | 2.05% | 0.636% | 8.91 µM (active) | inactive |  | 23.5 µM (active) |  | 
13 | O=C1c2ccccc2-c2n[nH]c3cccc1c23 | 85.2% | 84.7% | 3.95% | inactive | inactive |  | 18.7 µM (active) |  | inactive
14 | NC(=O)Cc1cccc(C(=O)c2ccccc2)c1N | 95.3% | 108% | 114% | inactive | inactive | inactive | 4.69 µM (active) |  | 
15 | Cc1cccc(C)c1OCC(=O)N[C@@H](Cc1ccccc1)[C@@H](O)C[C@H](Cc1ccccc1)NC(=O)[C@H](C(C)C)N1CCCNC1=O | 3.91% | 28% | 91.4% | inactive | inactive |  |  |  | 
